Where “and” joins values, the source holds several entries; their conditions need not be identical. Equal values may be shown once. Inconclusive results are not listed. Entries that show only a call come without a potency. Calls of active or inactive are those of the source. Calls follow the shape of the dose curve; as a rule, active = well fitted curve in the direction sought with a large enough effect; inconclusive = small, poorly fitted or top-dose-only effect, or another doubt; inactive = no such curve, though single readings can be large; an effect the other way counts as inactive or inconclusive.
Columns and labels:
[1] = tested on: Zika virus NS2B-NS3 protease (unlinked complex); assay: Primary screen GU Rhodamine qHTS for Zika virus inhibitors: Unlinked NS2B-NS3 protease assay (AID 1347159); also: nearly all actives have a fitted effect of over 60% in size
In short: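 Buffer 10 mM Tris-HCl pH 8.0, 0.01% Tween 20. Unlinked protease 25 nM; compound preincubation 15 min, RT, protected from light. Substrate Rhod110, 1.5 microM; ~15% conversion in 15 min.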

[2] = tested on: Zika virus NS2B-NS3 protease (linked construct); assay: Primary screen NINDS Rhodamine qHTS for Zika virus inhibitors (AID 1347160); settings: outcome: dose series up to 57.1 µM; also: nearly all actives have a fitted effect of over 55% in size
In short: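 Aprotinin served as in-plate control. Conditions: 25 nM linked NS2B-NS3, pH 8.0 Tris buffer, titrated compounds, 15 min preincubation and 15 min reaction with 1.5 microM Rhod110 substrate at room temperature.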

[3] = Vero cells viability qHTS for Zika virus inhibitors (AID 1347167)
In short: (§1)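 To flag cytotoxic protease inhibitors, viability is measured by ATP-dependent luminescence (CellTiter Glo) after cells attached overnight receive compound for 24 to 48 hours in DMEM with 4% FBS.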

[4] = HepG2 cells viability qHTS for Zika virus inhibitors (AID 1347168)
In short: as §1

[5] = Tertiary RLuc qRT-PCR qHTS assay for Zika virus inhibitors (AID 1347169); also: potency is read from the fitted curve at half-maximal effect; nearly all actives have a fitted effect of over 55% in size
In short: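 Orthogonal cell-based infection assay using recombinant ZIKV-RLuc (Cambodian) in Vero cells; compound added prior to virus at MOI 1-2. Incubation lasts 48-72 hrs at 37 degrees C before live-cell Renilla substrate is added and luminescence measured.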

[6] = OV-KATE Cancer Cell Toxicity qHTS against the NCATS CANVASS Library (AID 1347345)
In short: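 1000 cells/well seeded and rested 4 h at 37 °C before pin transfer of compounds in an 11-pnt series. Exposure 72 h at 37 °C/5% CO2; viability by CellTiter-Glo luminescence after 15 min at room temperature.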

In the case of `Nc1ccn([C@@H]2O[C@H](CO)[C@@H](O)C2(F)F)c(=O)n1`, the outcome [1] is reported as “inactive”, the outcome [2] is reported as “inactive” and the Potency [3] is reported as “inactive”. The Potency [4] was “inactive” and the Potency [5] was 30.2 nM (active).

In the case of `O=c1[nH]c(=O)n([C@H]2CCCO2)cc1F`, the outcome [1] is reported as “inactive” and the outcome [2] is reported as “inactive”.

In the case of `Cc1nc2n(c(=O)c1CCN1CCC(c3noc4cc(F)ccc34)CC1)CCC[C@H]2O`, the outcome [1] is reported as “inactive” and the outcome [2] is reported as “inactive”.

For `CC(C)(C)CC(C)(C)c1ccc(OCCOCC[N+](C)(C)Cc2ccccc2)cc1`, the outcome [1] was “inactive”, the outcome [2] was “inactive” and the Potency [3] was “inactive”. For the same compound, the Potency [4] was “inactive” and the Potency [5] was 33 µM (active) and 13.1 µM (active) and 10.4 µM (active).

In the case of `CCCCS(=O)(=O)N[C@@H](Cc1ccc(OCCCCC2CCNCC2)cc1)C(=O)O`, the outcome [1] is reported as “inactive” and the outcome [2] is reported as “inactive”.

With `CC(=O)OCC(=O)[C@@]1(O)[C@H](C)C[C@H]2[C@@H]3CCC4=CC(=O)C=C[C@]4(C)[C@@]3(F)[C@@H](O)C[C@@]21C` the outcome [1] was “inactive” and the outcome [2] was “inactive”.

For `CN1CCC[C@@H]1c1cccnc1`, the outcome [2] was “inactive” and the outcome [6] was “inactive”.

In the case of `NC(=NCCCCCCN=C(N)/N=C(\N)Nc1ccc(Cl)cc1)/N=C(\N)Nc1ccc(Cl)cc1`, the outcome [1] is reported as “inactive” and the outcome [2] is reported as “inactive”.

With `COC(=O)CCc1ccc(OCC(O)CNC(C)C)cc1` (configuration not stated) the outcome [1] was “inactive” and the outcome [2] was “inactive”.

With `CN(C)CCCOc1nn(Cc2ccccc2)c2ccccc12` the outcome [1] was “inactive” and the outcome [2] was “inactive”.

For `OC[C@H]1O[C@H](O[C@]2(CCl)O[C@H](CCl)[C@@H](O)[C@@H]2O)[C@H](O)[C@@H](O)[C@H]1Cl`, the outcome [1] was “inactive” and the outcome [2] was “inactive”.

With `CC(C)(C)NC(=O)[C@@H]1CN(Cc2cccnc2)CCN1C[C@@H](O)C[C@@H](Cc1ccccc1)C(=O)N[C@H]1c2ccccc2C[C@H]1O` the outcome [1] was “inactive” and the outcome [2] was “inactive”.

For `CN1[C@@H]2CC[C@H]1CC(OC(=O)c1c[nH]c3ccccc13)C2` (some centres not stated), the outcome [1] was “inactive” and the outcome [2] was “inactive”.

Reference: PubChem BioAssay (NCATS)
